Assay results: PubChem BioAssay (NCI)
The panel holds about 83,000 compounds, 20% with a hit somewhere; the sample as a whole holds those more often.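 Activity criterion: percent growth below 10, measured after cells in 96-well plates were exposed to a single compound concentration for 48 hours.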 Unmarked numbers belong to inactive results. The source made the active and inactive calls.

Columns and labels:
Experiment in all cases: NCI-60 one-dose screen, 48 h (100 = growth as untreated, 0 = no growth, -100 = all killed)
SK-MEL-2 melanoma = conditions: 10 µM unless noted
EKVX NSCLC = conditions: 10 µM unless noted
SN12C renal = conditions: 10 µM unless noted
UO-31 renal = conditions: 10 µM unless noted
TK-10 renal = conditions: 10 µM unless noted
ACHN renal = conditions: 10 µM unless noted
CAKI-1 renal = conditions: 10 µM unless noted
A498 renal = conditions: 10 µM unless noted
CCRF-CEM leukemia = conditions: 10 µM unless noted
MOLT-4 leukemia = conditions: 10 µM unless noted
SR leukemia = conditions: 10 µM unless noted
RPMI-8226 leukemia = conditions: 10 µM
OVCAR-8 ovarian = conditions: 10 µM unless noted
OVCAR-5 ovarian = conditions: 10 µM unless noted
OVCAR-4 ovarian = conditions: 10 µM unless noted
SK-OV-3 ovarian = conditions: 10 µM
IGROV1 ovarian = conditions: 10 µM unless noted
OVCAR-3 ovarian = conditions: 10 µM unless noted
HS 578T breast = conditions: 10 µM unless noted
NCI/ADR-RES ovarian = conditions: 10 µM unless noted

SMILES | growth (SK-MEL-2 melanoma) | growth (EKVX NSCLC) | growth (SN12C renal) | growth (UO-31 renal) | growth (TK-10 renal) | growth (ACHN renal) | growth (CAKI-1 renal) | growth (A498 renal) | growth (CCRF-CEM leukemia) | growth (MOLT-4 leukemia) | growth (SR leukemia) | growth (RPMI-8226 leukemia) | growth (OVCAR-8 ovarian) | growth (OVCAR-5 ovarian) | growth (OVCAR-4 ovarian) | growth (SK-OV-3 ovarian) | growth (IGROV1 ovarian) | growth (OVCAR-3 ovarian) | growth (HS 578T breast) | growth (NCI/ADR-RES ovarian)
COc1cc(C(=O)/C=C/c2c(-c3cccs3)nc3sccn23)cc(OC)c1OC | -3.21% (active) | 3.45% (active) | 4.03% (active) | 10.2% | 3.46% (active) | 12.4% | -29% (active) | -26.3% (active) | 10.8% | -1.21% (active) | 10.3% | -0.804% (active) | 0.926% (active) | 0.426% (active) | -2.2% (active) | -2.52% (active) | 5.57% (active) | -19.1% (active) | -9.28% (active) | -29.7% (active)
CC1(C)CC(=O)C2=C(C1)Nc1cc3c(cc1C2c1ccc(F)cc1)OCO3 (stereo not drawn) | 91.3% | 92.3% | 106% | 74% | 99.4% | 98.6% | 96.4% | 82% | 86.4% | 83.1% | 90.4% | 92.1% | 97% | 107% | 93.9% | 97.6% | 100% | 103% | 88.3% | 90.7%
COc1cc(/C=C2\C(=O)N(c3c(Cl)cccc3Cl)c3ccccc32)cc(OC)c1O | 36% | 79.8% | 50% | 31.7% | 48.2% | 40.5% | 7.23% (active) | 102% | 17.6% | 0.985% (active) | 3.84% (active) | 12.5% | 33.1% | 89.8% | 53.6% | 53.7% | 6.56% (active) | 46% | 39.8% | 38.7%
CC(C)N1CCN(c2ccc(OC[C@H]3CO[C@](Cn4cncn4)(c4ccc(Cl)cc4Cl)O3)cc2)CC1 | 95% | 91.4% | 81.2% | 98.7% | 91.5% | 102% | 79.3% | 76.7% | 82.6% | 86.2% | 58.1% | 88.7% | 100% | 85.1% | 99.2% | 94% | 104% | 102% | 84% | 88.1%
COc1ccc(OC)c(C2C(C#N)=C(N)Oc3cc(O)ccc32)c1 (stereo not drawn) | 96.5% | 88.7% | 98% | 81.7% | 91.1% | 94.4% | 73.5% | 92.2% | 88.2% | 88.2% | 80% | 84.5% | 100% | 97% | 101% | 97.2% | 105% | 111% | 94% | 94.7%
COc1cc(/C=C/C(=O)C(=Cc2ccc(F)c(F)c2)C(=O)/C=C/c2ccc(O)c(OC)c2)ccc1O | 6.91% (active) | 72.1% | 31.2% | 53.2% | 35.5% | 27.3% | 95.6% | 116% | 9.98% (active) | 12.2% | 18.2% | 19.9% | 11.1% | 115% | 39.3% | 94.4% | 5.44% (active) | -11.9% (active) | 38.4% | 57.6%
Clc1ccc(Nc2nc(Nc3ccccc3)nc(Nc3ccc(-c4cc(-c5ccc(Cl)cc5)on4)cc3)n2)cc1 | 64.2% | 69.5% | 64% | 41.7% | 52.8% | 47.1% | 48.2% | 43.9% | 70.5% | 52.2% | 51.5% | 50.8% | 39.4% | 87.2% | 64.6% | 91.2% | 34.7% | 71.6% | 11.7% | 51.4%
O=[N+]([O-])c1ccc(O)c2ncccc12 | 79.1% | 39.8% | 35.9% | 60.3% | 83.2% | 51.8% | 57% | 96% | 25.5% | 33.4% | 21.5% | 52.4% | 25.3% | 89.8% | 33.8% | 75.2% | 29.1% | 11.1% | 74.2% | 22.9%
O=C1C(N2CCOCC2)=Cc2cccc3cccc1c23 | 110% | 60.9% | 106% | 88.9% | 98% | 96.3% | 108% | 84.3% | 102% | 18.2% | 40.8% | 105% | 96.1% | 103% | 90.5% | 95.8% | 112% | 101% | 86.1% | 99.8%
O=C1OCC2=C1C(c1ccc3c(c1)OCO3)CC(=O)N2c1cccc(Cl)c1 (stereo not drawn) | 103% | 96.3% | 95.9% | 85.1% | 99.6% | 103% | 90.2% | 84.6% | 90.9% | 95.2% | 98.6% | 90.1% | 102% | 106% | 93.5% | 97.5% | 104% | 109% | 94.5% | 98.9%
CCCN(CCC)c1ccc(/C=C/c2ccc3cc(OCC)ccc3n2)cc1 | 88.2% | 86.3% | 90.7% | 71.8% | 116% | 92.4% | 85.1% | 64.6% | 63.4% | 53% | -8.74% (active) | 35.6% | 94.6% | 110% | 80.8% | 104% | 99.6% | 132% | 66.5% | 93.1%
COc1ncnc2c1ncn2C/C(Br)=C(\Br)CCl | 51.6% | 114% | 10.8% | -56.8% (active) | 51.3% | 14.9% | 96.2% | 94.8% | -38.7% (active) | 18.9% | 8.2% (active) | -25.4% (active) | 0.995% (active) | 62.1% | -47.1% (active) | 148% | 11.5% | -94.2% (active) | 23.5% | -40.4% (active)
Cc1ccc(C)c2c1sc1nc3nc4sc5ccccc5n4c(=N)c3c(=O)n12 | 121% | 95.7% | 105% | 78.1% | 162% | 99.1% | 106% | 69.1% | 81.1% | 104% | 78.5% | 89.4% | 116% | 91.3% | 88% | 92.5% | 64.3% | 89.4% | 94.8% | 97.6%
COc1cc(-c2ccc3cc(OC)c(OC)c(OC)c3c2)cc(OC)c1OC | 61% | 65.7% | 92.9% | 35.5% | 85.7% | 79.8% | 42.5% | 77.3% | 55.2% | 83.9% | 4.29% (active) | 53.1% | 78.4% | 82% | 61.2% | 76.7% | 68.6% | 78.9% | 69.1% | 36.6%
COc1cccc(C2C3=C(COC3=O)N(CCO)c3cc4c(cc32)CCC4)c1 (stereo not drawn) | 36.8% | 27.9% | 19.5% | 42.3% | 53.8% | 35.5% | 4.92% (active) | -19.8% (active) | 20.9% | 24.3% | 29.4% | 28.1% | 20.9% | 32.9% | 10.3% | 20.9% | 8.37% (active) | -46% (active) | 2.16% (active) | –
COc1cc(C(=O)N(C(C)C)C2CCCCC2)cc(OC)c1OC | 98.5% | 144% | 96.3% | 89% | 94% | 103% | 86.6% | 102% | 94.8% | 97.1% | 99.5% | 88.5% | 90.3% | 109% | 107% | 91.3% | 105% | 113% | 102% | –
